# PubChem BioAssay AID1159580 (chemical genetic matrix, 2015)
# Several values for one entry are separate records, joined by “and”; a condition that tells them apart may be missing. Equal entries are not always repeated. About 2,000 (36%) of roughly 5,500 compounds were called active. Not shown: some 18% with an inconclusive outcome. Some of the results follow. Unmarked numbers belong to inactive results. No stated cut-off is given here; in the data, active means normalized growth mostly below about 0.91 (no sharp cut-off); inconclusive means no clear call, values can overlap the other calls; inactive means mostly above about 0.92.
# Experiment: chemical genetic growth profiling, strain panel (AID 1159580);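 further: tested at 20 µM; growth read once vehicle control cultures reached saturation at 30 °C; 1 = growth at the plate median or of vehicle wells; lower values mean less growth of the strain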
# Details: S. cerevisiae deletion strains, growth OD
smiles,measurement,setting,value
C[C@H]1O[C@@H](O[C@H]2[C@@H](O)C[C@H](O[C@H]3[C@@H](O)C[C@H](O[C@H]4CC[C@]5(C)C6CC[C@]7(C)[C@@H](C8=CC(=O)OC8)CC[C@]7(O)C6CC[C@@H]5C4)O[C@@H]3C)O[C@@H]2C)C[C@H](O)[C@@H]1O (some centres not stated),normalized growth,"locus YAL021C, strain ccr4, hits give low values",0.984
same,normalized growth,"locus YAL026C, strain drs2, hits give low values",0.965
same,normalized growth,"locus YAL030W, strain snc1, hits give low values",0.964
same,normalized growth,"locus YBL061C, strain skt5, hits give low values",0.975
same,normalized growth,"locus YBR009C, strain hhf1, hits give low values",0.968
same,normalized growth,"locus YBR021W, strain FUR4, hits give low values",0.968
same,normalized growth,"locus YBR023C, strain chs3, hits give low values",0.957
same,normalized growth,"locus YBR171W, strain sec66, hits give low values",0.98
same,normalized growth,"locus YBR229C, strain ROT2, hits give low values",0.982
same,normalized growth,"locus YBR231C, strain swc5, hits give low values",0.979
same,normalized growth,"locus YBR279W, strain paf1, hits give low values",0.967
same,normalized growth,"locus YCL011C, strain gbp2, hits give low values",0.951
same,normalized growth,"locus YCL016C, strain dcc1, hits give low values",0.921
same,normalized growth,"locus YCL029C, strain bik1, hits give low values",0.976
same,normalized growth,"locus YCL061C, strain MRC1, hits give low values",1.01
same,normalized growth,"locus YCL069W, strain vba3, hits give low values",0.969
same,normalized growth,"locus YCR088W, strain abp1, hits give low values",0.99
same,normalized growth,"locus YDL005C, strain med2, hits give low values",1.01
same,normalized growth,"locus YDL035C, strain GPR1, hits give low values",1.03
same,normalized growth,"locus YDL040C, strain nat1, hits give low values",0.975
same,normalized growth,"locus YDL074C, strain BRE1, hits give low values",0.982
same,normalized growth,"locus YDL101C, strain DUN1, hits give low values",0.987
same,normalized growth,"locus YDL134C, strain PPH21, hits give low values",1.02
same,normalized growth,"locus YDL185W, strain tfp1, hits give low values",1
same,normalized growth,"locus YDL192W, strain arf1, hits give low values",1
same,normalized growth,"locus YDR001C, strain nth1, hits give low values",0.968
same,normalized growth,"locus YDR069C, strain doa4, hits give low values",1.02
same,normalized growth,"locus YDR101C, strain arx1, hits give low values",1.01
same,normalized growth,"locus YDR137W, strain rgp1, hits give low values",0.976
same,normalized growth,"locus YDR159W, strain sac3, hits give low values",0.948
same,normalized growth,"locus YDR162C, strain NBP2, hits give low values",1.01
same,normalized growth,"locus YDR195W, strain ref2",1.03
same,normalized growth,"locus YDR297W, strain sur2, hits give low values",0.986
same,normalized growth,"locus YDR318W, strain mcm21, hits give low values",0.989
same,normalized growth,"locus YDR334W, strain swr1, hits give low values",0.983
same,normalized growth,"locus YDR335W, strain msn5, hits give low values",0.984
same,normalized growth,"locus YDR388W, hits give low values",0.986
same,normalized growth,"locus YDR392W, strain spt3, hits give low values",0.931
same,normalized growth,"locus YDR502C, strain sam2, hits give low values",0.993
same,normalized growth,"locus YEL003W, strain gim4, hits give low values",0.989
same,normalized growth,"locus YEL037C, strain rad23, hits give low values",0.976
same,normalized growth,"locus YEL061C, strain CIN8 (second series), hits give low values",0.971
same,normalized growth,"locus YEL061C, strain CIN8, hits give low values",0.999
same,normalized growth,"locus YER015W, strain faa2, hits give low values",0.977
same,normalized growth,"locus YER016W, strain bim1, hits give low values",0.98
same,normalized growth,"locus YER110C, hits give low values",0.989
same,normalized growth,"locus YER111C, strain swi4, hits give low values",0.969
same,normalized growth,"locus YER155C, strain BEM2 (second series), hits give low values",1.03
same,normalized growth,"locus YER155C, strain BEM2, hits give low values",0.988
same,normalized growth,"locus YER167W, strain BCK2, hits give low values",1
same,normalized growth,"locus YFR010W, strain ubp6, hits give low values",1
same,normalized growth,"locus YGL078C, strain dbp3, hits give low values",0.983
same,normalized growth,"locus YGL086W, strain mad1, hits give low values",1.02
same,normalized growth,"locus YGL167C, strain pmr1, hits give low values",1
same,normalized growth,"locus YGL173C, strain kem1, hits give low values",0.972
same,normalized growth,"locus YGL227W, strain vid30, hits give low values",0.989
same,normalized growth,"locus YGL240W, strain doc1, hits give low values",1.05
same,normalized growth,"locus YGL248W, strain PDE1, hits give low values",0.959
same,normalized growth,"locus YGL253W, strain hxk2, hits give low values",0.761 (active)
same,normalized growth,"locus YGR135W, strain pre9, hits give low values",0.965
same,normalized growth,"locus YGR252W, strain gcn5, hits give low values",0.967
same,normalized growth,"locus YHR013C, strain ard1, hits give low values",0.984
same,normalized growth,"locus YHR027C, strain rpn1, hits give low values",0.996
same,normalized growth,"locus YHR030C, strain SLT2, hits give low values",1 and 1.02
same,normalized growth,"locus YHR079C, strain IRE1 (second series), hits give low values",0.982
same,normalized growth,"locus YHR079C, strain IRE1, hits give low values",1.03
same,normalized growth,"locus YHR094C, strain hxt1, hits give low values",0.978
same,normalized growth,"locus YHR129C, strain ARP1, hits give low values",1
same,normalized growth,"locus YHR142W, strain chs7, hits give low values",0.926
same,normalized growth,"locus YHR200W, strain rpn10, hits give low values",0.999
same,normalized growth,"locus YIL066C, strain RNR3, hits give low values",0.993
same,normalized growth,"locus YIL073C, strain SPO22, hits give low values",0.936
same,normalized growth,"locus YIL125W, strain kgd1, hits give low values",0.985
same,normalized growth,"locus YIR030C, strain dcg1, hits give low values",0.976
same,normalized growth,"locus YJL092W, strain hpr5, hits give low values",0.981
same,normalized growth,"locus YJL095W, strain BCK1 (second series), hits give low values",0.991
same,normalized growth,"locus YJL095W, strain BCK1, hits give low values",0.953 and 1.05
same,normalized growth,"locus YJL115W, strain asf1, hits give low values",0.965
same,normalized growth,"locus YJL129C, strain trk1, hits give low values",0.988
same,normalized growth,"locus YJL134W, strain LCB3, hits give low values",0.995
same,normalized growth,"locus YJL154C, strain vps35, hits give low values",0.979
same,normalized growth,"locus YJL164C, strain tpk1, hits give low values",0.962
same,normalized growth,"locus YJL166W, strain qcr8, hits give low values",1.03
same,normalized growth,"locus YJL168C, strain set2, hits give low values",0.981
same,normalized growth,"locus YJL187C, strain SWE1 (second series), hits give low values",0.974
same,normalized growth,"locus YJR043C, strain POL32, hits give low values",1.04
same,normalized growth,"locus YJR066W, strain TOR1, hits give low values",0.958
same,normalized growth,"locus YKL009W, strain mrt4, hits give low values",0.978
same,normalized growth,"locus YKL068W, hits give low values",0.989
same,normalized growth,"locus YKL085W, strain MDH1 (second series), hits give low values",0.963
same,normalized growth,"locus YKL085W, strain MDH1, hits give low values",0.963
same,normalized growth,"locus YKL160W, strain elf1, hits give low values",0.985
same,normalized growth,"locus YKR001C, strain vps1, hits give low values",0.976
same,normalized growth,"locus YKR026C, strain gcn3, hits give low values",0.977
same,normalized growth,"locus YKR091W, strain srl3, hits give low values",0.967
same,normalized growth,"locus YLL001W, strain dnm1, hits give low values",0.989
same,normalized growth,"locus YLL026W, hits give low values",0.977
same,normalized growth,"locus YLL041C, strain sdh2, hits give low values",0.981
same,normalized growth,"locus YLR027C, strain aat2, hits give low values",0.979
same,normalized growth,"locus YLR039C, strain RIC1, hits give low values",0.999
same,normalized growth,"locus YLR058C, strain SHM2, hits give low values",0.978
same,normalized growth,"locus YLR102C, strain apc9, hits give low values",0.979
same,normalized growth,"locus YLR113W, strain HOG1, hits give low values",1.03
same,normalized growth,"locus YLR221C, strain rsa3, hits give low values",0.954
same,normalized growth,"locus YLR258W, strain gsy2, hits give low values",0.96
same,normalized growth,"locus YLR262C, strain YPT6 (second series), hits give low values",0.997
same,normalized growth,"locus YLR262C, strain YPT6, hits give low values",0.992
same,normalized growth,"locus YLR268W, strain sec22, hits give low values",0.988
same,normalized growth,"locus YLR320W, strain mms22, hits give low values",0.928
same,normalized growth,"locus YLR330W, strain CHS5, hits give low values",1
same,normalized growth,"locus YLR342W, strain FKS1 (second series), hits give low values",1.04
same,normalized growth,"locus YLR342W, strain FKS1, hits give low values",1
same,normalized growth,"locus YLR357W, strain rsc2, hits give low values",1.07
same,normalized growth,"locus YLR370C, strain arc18, hits give low values",0.956
same,normalized growth,"locus YLR371W, strain rom2, hits give low values",0.98
same,normalized growth,"locus YLR384C, strain iki3, hits give low values",0.954
same,normalized growth,"locus YLR418C, strain cdc73, hits give low values",0.928
same,normalized growth,"locus YML016C, strain PPZ1, hits give low values",1
same,normalized growth,"locus YML032C, strain rad52, hits give low values",0.996
same,normalized growth,"locus YML120C, strain ndi1, hits give low values",0.992
same,normalized growth,"locus YML124C, strain tub3, hits give low values",0.975
same,normalized growth,"locus YMR058W, strain fet3, hits give low values",1
same,normalized growth,"locus YMR078C, strain ctf18, hits give low values",0.967
same,normalized growth,"locus YMR125W, strain sto1, hits give low values",0.997
same,normalized growth,"locus YMR129W, hits give low values",0.973
same,normalized growth,"locus YMR205C, strain PFK2, hits give low values",0.924
same,normalized growth,"locus YMR223W, strain ubp8, hits give low values",0.966
same,normalized growth,"locus YMR231W, strain pep5, hits give low values",0.992
same,normalized growth,"locus YMR307W, strain GAS1, hits give low values",1.1
same,normalized growth,"locus YNL067W, strain RPL9B, hits give low values",0.981
same,normalized growth,"locus YNL071W, strain lat1, hits give low values",0.979
same,normalized growth,"locus YNL153C, strain GIM3, hits give low values",0.983
same,normalized growth,"locus YNL183C, strain NPR1, hits give low values",0.984
same,normalized growth,"locus YNL209W, strain ssb2, hits give low values",0.977
same,normalized growth,"locus YNL233W, strain BNI4, hits give low values",0.977
same,normalized growth,"locus YNL248C, strain rpa49, hits give low values",0.979
same,normalized growth,"locus YNL250W, strain rad50, hits give low values",0.997
same,normalized growth,"locus YNL271C, strain bni1, hits give low values",0.973
same,normalized growth,"locus YNL298W, strain CLA4, hits give low values",0.984
same,normalized growth,"locus YNL307C, strain MCK1, hits give low values",0.978
same,normalized growth,"locus YNL322C, strain KRE1 (second series), hits give low values",0.972
same,normalized growth,"locus YNR049C, strain mso1, hits give low values",0.977
same,normalized growth,"locus YNR052C, strain pop2, hits give low values",0.999
same,normalized growth,"locus YOL006C, strain TOP1, hits give low values",0.896
same,normalized growth,"locus YOL012C, strain htz1",0.968
same,normalized growth,"locus YOL147C, strain pex11, hits give low values",0.984
same,normalized growth,"locus YOR001W, strain rrp6, hits give low values",1.03
same,normalized growth,"locus YOR061W, strain CKA2, hits give low values",0.994
same,normalized growth,"locus YOR069W, strain VPS5, hits give low values",0.994
same,normalized growth,"locus YOR070C, strain gyp1, hits give low values",0.968
same,normalized growth,"locus YOR080W, strain dia2, hits give low values",0.982
same,normalized growth,"locus YOR083W, strain WHI5, hits give low values",0.967
same,normalized growth,"locus YOR106W, strain vam3, hits give low values",1
same,normalized growth,"locus YOR136W, strain idh2, hits give low values",0.985
same,normalized growth,"locus YOR144C, strain elg1, hits give low values",0.985
same,normalized growth,"locus YOR184W, strain ser1, hits give low values",0.963
same,normalized growth,"locus YOR231W, strain MKK1, hits give low values",1.01
same,normalized growth,"locus YOR265W, strain rbl2, hits give low values",0.988
same,normalized growth,"locus YOR270C, strain vph1, hits give low values",0.89
same,normalized growth,"locus YOR290C, strain snf2, hits give low values",0.944
same,normalized growth,"locus YOR316C, strain cot1, hits give low values",0.977
same,normalized growth,"locus YPL051W, strain arl3, hits give low values",1.01
same,normalized growth,"locus YPL078C, strain atp4, hits give low values",1.02
same,normalized growth,"locus YPL106C, strain sse1, hits give low values",0.989
same,normalized growth,"locus YPL240C, strain hsp82, hits give low values",0.999
same,normalized growth,"locus YPL241C, strain CIN2, hits give low values",1
same,normalized growth,"locus YPL256C, strain CLN2, hits give low values",1.02
same,normalized growth,"locus YPR119W, strain clb2, hits give low values",0.981
same,normalized growth,"locus YPR141C, strain kar3, hits give low values",0.953
same,normalized growth,"locus YPR163C, strain tif3, hits give low values",0.981
same,normalized growth,"locus YPR167C, strain met16, hits give low values",0.989
same,normalized growth,"strain wtn01, hits give low values",1
